# A number with no mark means an inactive call.
# How the values were obtained:
# Experiment in all cases: log2 ratio of Biotin-Ahx-Ub-VS probe labelling (fragment/DMSO); higher = less target engagement (more negative = stronger competition), active = hit call of the paper (q ≤ 0.05, log2 ratio ≤ -1)
# Conditions in all cases: compound concentration: 200 uM; treatment time: 3 h
# ALG13 = biological target: T1, ALG13 (UniProt Q9NP73)
# T1 sequence (whole entry): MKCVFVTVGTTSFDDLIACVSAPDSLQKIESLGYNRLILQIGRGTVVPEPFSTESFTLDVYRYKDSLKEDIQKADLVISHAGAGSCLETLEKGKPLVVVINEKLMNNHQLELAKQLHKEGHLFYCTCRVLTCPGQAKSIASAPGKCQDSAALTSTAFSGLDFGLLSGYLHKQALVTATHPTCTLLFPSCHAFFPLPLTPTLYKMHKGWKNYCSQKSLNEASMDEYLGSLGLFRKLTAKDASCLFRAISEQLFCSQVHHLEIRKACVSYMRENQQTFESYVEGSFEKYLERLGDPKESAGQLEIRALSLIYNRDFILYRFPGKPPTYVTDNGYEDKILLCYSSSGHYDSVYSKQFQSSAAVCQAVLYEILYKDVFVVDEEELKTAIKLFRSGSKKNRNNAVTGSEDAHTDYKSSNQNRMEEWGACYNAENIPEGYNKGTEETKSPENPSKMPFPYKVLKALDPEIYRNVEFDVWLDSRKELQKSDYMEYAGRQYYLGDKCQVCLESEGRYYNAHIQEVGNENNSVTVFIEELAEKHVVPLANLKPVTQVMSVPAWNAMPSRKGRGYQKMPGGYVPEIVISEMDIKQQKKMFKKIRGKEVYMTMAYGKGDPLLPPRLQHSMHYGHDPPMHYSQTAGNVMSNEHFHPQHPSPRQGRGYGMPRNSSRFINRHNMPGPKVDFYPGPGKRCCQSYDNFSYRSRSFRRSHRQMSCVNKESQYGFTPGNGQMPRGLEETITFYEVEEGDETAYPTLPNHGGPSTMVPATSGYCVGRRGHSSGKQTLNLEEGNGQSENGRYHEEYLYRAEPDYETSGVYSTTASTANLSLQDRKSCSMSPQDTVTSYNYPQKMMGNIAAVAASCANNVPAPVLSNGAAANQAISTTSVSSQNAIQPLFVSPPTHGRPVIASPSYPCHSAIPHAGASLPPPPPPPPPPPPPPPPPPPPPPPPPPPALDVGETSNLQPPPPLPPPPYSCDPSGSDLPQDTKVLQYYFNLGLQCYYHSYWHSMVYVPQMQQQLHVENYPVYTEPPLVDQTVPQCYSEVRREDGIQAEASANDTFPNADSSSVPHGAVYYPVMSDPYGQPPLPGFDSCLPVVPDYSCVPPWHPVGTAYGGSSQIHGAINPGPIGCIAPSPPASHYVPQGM
# Method in brief: (§1)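 Lysate from HEK293T cells, 495 µg per sample in Tris/CHAPS/IGEPAL buffer with protease inhibitors, was treated for 3 h in triplicate with fragment at 200 µM or vehicle. Biotin-Ahx-Ub-VS was next added at 0.5 µM final for 1 h. The labelled DUBs were enriched with NeutrAvidin, digested with LysC and trypsin, and run by diaPASEF LC-MS/MS, with values given as average log2 fragment/vehicle ratios by unpaired t-test on global-median-normalised Spectronaut quantities of proteins with ≥2 unique peptides.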
# ATXN3 = ATXN3 (UniProt P54252)
# Method in brief: as §1
# BAP1 = biological target: T2, BAP1 (UniProt Q92560)
# T2 sequence (whole entry): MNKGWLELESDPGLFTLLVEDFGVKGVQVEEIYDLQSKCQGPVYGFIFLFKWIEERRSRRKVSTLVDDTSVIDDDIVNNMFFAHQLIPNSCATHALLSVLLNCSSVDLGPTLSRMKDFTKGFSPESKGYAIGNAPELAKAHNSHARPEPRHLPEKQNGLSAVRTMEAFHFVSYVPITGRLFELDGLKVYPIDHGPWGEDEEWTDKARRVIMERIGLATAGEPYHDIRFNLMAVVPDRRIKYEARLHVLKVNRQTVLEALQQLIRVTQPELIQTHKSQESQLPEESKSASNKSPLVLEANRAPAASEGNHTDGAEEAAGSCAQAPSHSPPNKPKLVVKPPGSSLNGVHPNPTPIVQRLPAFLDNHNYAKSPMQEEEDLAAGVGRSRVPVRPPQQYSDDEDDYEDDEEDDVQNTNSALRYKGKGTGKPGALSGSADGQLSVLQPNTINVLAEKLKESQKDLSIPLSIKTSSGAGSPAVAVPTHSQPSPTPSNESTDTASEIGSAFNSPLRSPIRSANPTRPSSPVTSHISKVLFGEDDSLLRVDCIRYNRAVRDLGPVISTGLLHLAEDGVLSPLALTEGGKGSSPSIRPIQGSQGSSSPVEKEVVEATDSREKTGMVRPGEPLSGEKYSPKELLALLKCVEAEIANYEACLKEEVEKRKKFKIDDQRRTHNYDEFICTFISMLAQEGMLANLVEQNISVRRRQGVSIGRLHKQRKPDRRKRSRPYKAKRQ
# Method in brief: as §1
# EIF3F = EIF3F (UniProt O00303)
# Method in brief: as §1
# EIF3H = EIF3H (UniProt O15372)
# Method in brief: as §1
# FAM105A = biological target: T3, FAM105A (UniProt Q9NUU6)
# T3 sequence (whole entry): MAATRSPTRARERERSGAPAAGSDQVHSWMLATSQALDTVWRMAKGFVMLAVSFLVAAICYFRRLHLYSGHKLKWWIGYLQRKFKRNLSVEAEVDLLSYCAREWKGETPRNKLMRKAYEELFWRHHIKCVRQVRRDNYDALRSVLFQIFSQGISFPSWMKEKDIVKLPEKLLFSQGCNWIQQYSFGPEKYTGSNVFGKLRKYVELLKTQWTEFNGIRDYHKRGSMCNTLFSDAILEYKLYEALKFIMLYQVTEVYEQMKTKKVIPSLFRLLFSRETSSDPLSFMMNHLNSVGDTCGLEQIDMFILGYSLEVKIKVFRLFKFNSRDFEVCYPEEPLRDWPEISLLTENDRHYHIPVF
# Method in brief: as §1
# OTUB1 = OTUB1 (UniProt Q96FW1)
# Method in brief: as §1
# OTUD4 = biological target: T4, OTUD4 (UniProt Q01804)
# T4 sequence (whole entry): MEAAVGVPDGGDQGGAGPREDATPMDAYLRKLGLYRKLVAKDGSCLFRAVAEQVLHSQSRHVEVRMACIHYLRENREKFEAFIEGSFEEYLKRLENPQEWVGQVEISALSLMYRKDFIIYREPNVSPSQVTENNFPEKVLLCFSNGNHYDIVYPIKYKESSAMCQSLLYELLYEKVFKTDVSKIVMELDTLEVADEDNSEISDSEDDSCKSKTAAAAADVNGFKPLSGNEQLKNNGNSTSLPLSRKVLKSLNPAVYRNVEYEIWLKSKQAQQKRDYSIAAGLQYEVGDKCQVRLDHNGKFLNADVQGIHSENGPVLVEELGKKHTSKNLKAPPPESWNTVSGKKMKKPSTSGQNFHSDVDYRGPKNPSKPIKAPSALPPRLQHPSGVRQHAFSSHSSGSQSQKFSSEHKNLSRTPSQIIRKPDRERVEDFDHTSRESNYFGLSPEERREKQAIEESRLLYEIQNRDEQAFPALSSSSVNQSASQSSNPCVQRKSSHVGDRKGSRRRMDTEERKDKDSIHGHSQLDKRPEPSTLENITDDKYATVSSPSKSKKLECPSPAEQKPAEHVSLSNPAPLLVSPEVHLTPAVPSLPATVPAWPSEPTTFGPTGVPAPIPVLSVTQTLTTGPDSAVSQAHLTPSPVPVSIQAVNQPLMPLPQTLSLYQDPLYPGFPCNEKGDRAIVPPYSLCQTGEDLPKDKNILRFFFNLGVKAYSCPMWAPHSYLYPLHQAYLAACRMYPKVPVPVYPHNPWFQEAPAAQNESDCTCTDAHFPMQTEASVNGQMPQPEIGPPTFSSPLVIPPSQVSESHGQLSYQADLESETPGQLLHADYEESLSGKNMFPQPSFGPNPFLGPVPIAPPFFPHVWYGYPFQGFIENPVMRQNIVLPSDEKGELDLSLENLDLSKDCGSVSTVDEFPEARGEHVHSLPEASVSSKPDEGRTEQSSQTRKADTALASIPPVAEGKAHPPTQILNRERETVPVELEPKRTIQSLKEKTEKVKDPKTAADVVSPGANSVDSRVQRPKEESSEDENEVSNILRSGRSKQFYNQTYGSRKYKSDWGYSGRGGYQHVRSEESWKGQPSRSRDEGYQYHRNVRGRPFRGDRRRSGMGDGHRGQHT
# Method in brief: as §1
# OTUD5 = biological target: T5, OTUD5 (UniProt Q96G74)
# T5 sequence (whole entry): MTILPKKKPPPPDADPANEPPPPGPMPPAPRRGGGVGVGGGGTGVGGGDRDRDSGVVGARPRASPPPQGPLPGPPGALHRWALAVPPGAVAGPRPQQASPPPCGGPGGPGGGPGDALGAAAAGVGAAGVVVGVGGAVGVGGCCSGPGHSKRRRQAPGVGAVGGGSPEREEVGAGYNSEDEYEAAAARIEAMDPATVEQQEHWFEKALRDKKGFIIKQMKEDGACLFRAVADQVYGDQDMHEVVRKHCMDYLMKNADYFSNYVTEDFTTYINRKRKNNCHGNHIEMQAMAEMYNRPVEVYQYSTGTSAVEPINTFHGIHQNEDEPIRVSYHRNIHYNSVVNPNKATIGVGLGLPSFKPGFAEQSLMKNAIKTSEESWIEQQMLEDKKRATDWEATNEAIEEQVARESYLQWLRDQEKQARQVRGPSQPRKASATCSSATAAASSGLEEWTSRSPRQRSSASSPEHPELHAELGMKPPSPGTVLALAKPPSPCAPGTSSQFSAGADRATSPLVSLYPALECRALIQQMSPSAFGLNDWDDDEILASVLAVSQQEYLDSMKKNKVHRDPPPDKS
# Method in brief: as §1
# Sequence of EIF3F (O00303 whole entry): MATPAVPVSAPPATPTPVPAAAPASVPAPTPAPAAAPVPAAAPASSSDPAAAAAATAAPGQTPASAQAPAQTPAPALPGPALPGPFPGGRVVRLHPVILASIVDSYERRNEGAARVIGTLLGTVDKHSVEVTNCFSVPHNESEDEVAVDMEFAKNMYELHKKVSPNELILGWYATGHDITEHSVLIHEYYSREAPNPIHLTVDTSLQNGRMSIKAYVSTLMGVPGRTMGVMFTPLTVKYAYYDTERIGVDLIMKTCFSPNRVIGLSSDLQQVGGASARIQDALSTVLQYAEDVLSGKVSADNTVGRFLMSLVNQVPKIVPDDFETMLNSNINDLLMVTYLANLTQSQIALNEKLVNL
# Sequence of ATXN3 (P54252 whole entry): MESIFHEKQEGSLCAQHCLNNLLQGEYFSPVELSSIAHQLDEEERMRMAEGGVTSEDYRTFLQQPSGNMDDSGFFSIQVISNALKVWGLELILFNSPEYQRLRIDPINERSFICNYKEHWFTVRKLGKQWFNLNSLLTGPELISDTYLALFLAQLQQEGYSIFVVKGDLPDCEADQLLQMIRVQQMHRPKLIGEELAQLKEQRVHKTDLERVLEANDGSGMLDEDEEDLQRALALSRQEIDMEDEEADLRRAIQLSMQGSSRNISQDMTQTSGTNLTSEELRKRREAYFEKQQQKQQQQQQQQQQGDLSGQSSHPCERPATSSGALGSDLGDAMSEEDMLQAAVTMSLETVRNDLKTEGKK
# Sequence of OTUB1 (Q96FW1 whole entry): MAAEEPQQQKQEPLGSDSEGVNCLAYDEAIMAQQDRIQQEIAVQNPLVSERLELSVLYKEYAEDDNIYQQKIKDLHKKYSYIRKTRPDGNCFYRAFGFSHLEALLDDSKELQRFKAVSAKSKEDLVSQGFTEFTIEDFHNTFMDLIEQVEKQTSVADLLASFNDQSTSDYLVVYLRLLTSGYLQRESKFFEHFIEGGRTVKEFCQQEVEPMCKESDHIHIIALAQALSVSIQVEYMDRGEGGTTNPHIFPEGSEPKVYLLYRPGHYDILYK
# Sequence of EIF3H (O15372 whole entry): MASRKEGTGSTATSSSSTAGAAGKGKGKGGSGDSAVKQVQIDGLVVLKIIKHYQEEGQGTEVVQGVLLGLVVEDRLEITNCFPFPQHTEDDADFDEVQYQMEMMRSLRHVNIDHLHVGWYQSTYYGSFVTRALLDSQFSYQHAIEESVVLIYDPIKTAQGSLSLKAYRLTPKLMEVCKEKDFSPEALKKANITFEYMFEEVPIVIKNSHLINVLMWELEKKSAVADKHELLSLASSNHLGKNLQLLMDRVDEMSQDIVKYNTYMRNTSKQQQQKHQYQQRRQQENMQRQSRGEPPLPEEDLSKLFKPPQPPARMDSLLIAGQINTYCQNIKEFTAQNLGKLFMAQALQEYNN
smiles,measurement,setting,value
O=C(CCl)N1CCc2[nH]c3ccccc3c2C1,log2 ratio of Biotin-Ahx-Ub-VS probe labelling,ALG13,-0.37
same,log2 ratio of Biotin-Ahx-Ub-VS probe labelling,ATXN3,-0.343
same,log2 ratio of Biotin-Ahx-Ub-VS probe labelling,BAP1,-0.875
same,log2 ratio of Biotin-Ahx-Ub-VS probe labelling,EIF3F,-0.00281
same,log2 ratio of Biotin-Ahx-Ub-VS probe labelling,EIF3H,0.231
same,log2 ratio of Biotin-Ahx-Ub-VS probe labelling,FAM105A,0.0311
same,log2 ratio of Biotin-Ahx-Ub-VS probe labelling,OTUB1,-0.167
same,log2 ratio of Biotin-Ahx-Ub-VS probe labelling,OTUD4,-0.657
same,log2 ratio of Biotin-Ahx-Ub-VS probe labelling,OTUD5,-1.55 (active)
